Screens (PubChem BioAssay)
Rows were chosen to be rich in hits. Some 4.9% of all compounds tested hit in one or more screens of this group.
dFosB act: mouse delta FosB homodimer activation; P13346; purified delta FosB, TAMRA-CDK5 oligo fluorescence polarization; percent of positive-control signal above neutral wells; activation, % at 25 µM; 0.99% of 340,000 active;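 active = mean activation above about 17%, with every replicate also reaching it, limit read from the data, passing the limit was not always enough; inconclusive = only one of the two conditions met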
Target sequence (P13346 whole entry, looked up): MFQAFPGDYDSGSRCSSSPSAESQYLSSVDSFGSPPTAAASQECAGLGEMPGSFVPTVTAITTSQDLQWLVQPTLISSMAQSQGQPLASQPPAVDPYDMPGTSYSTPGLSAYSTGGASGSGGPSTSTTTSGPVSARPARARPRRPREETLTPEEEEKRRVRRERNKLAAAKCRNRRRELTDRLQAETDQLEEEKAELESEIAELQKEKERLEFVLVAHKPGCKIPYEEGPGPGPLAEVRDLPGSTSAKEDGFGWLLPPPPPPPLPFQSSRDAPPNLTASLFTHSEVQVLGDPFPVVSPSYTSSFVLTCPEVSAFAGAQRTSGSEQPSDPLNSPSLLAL
MPTP block: permeability transition pore inhibition; AID 602449; inhibition, % at 10 µM; isolated mouse mitochondria, Ca2+ swelling absorbance, 30 min; 1.4% of 360,000 active;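 active = inhibition of 50% or more, scaled per plate between neutral and stimulator controls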;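 also: 0% = DMSO wells given calcium and 100% = 1 mM EGTA wells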
Platelet DG rel: modulates dense granule release in human platelets | 0.22% of 300,000 active | AID 1663 | human platelet-rich plasma, SFLLRN dense granule ATP release, luminescence | inhibition, %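 (compounds screened at 7.5 µM in platelet-rich plasma)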;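 active = mean replicate score, as percent of positive control, at or above 50; inconclusive = mean below 50 but at least one replicate at or above 50; inactive = mean and every replicate below 50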
HSF-1 act: increases HSF-1 driven luciferase reporter signal; NIH3T3-HGL HSF-1 luciferase reporter, MG132, 8 h; 100% = twice DMSO control signal; activation, % at 9 µM; 1.7% of 300,000 active; AID 504408;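 active = mean replicate activation of at least 50% with a set share of replicates each reaching 50%; inconclusive = only one of those two conditions met; inactive = mean below 50% and too few replicates reaching it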;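 also: 0% = median of the neutral control wells and 100% = twice that signal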
HSF1 inh: HSF1 inhibition. NIH3T3-HGL HSE-luciferase, MG132-induced, luminescence 8 h; hits give low values. activity change, negative = inhibition, % at 7.5 µM (by protocol). 0.77% of 300,000 active;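 active = more than half of replicate wells show activity change below -50%, luminescence cut by over half; inconclusive = some wells, but at most half, below -50%; inactive = no replicate well below -50%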;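 also: luciferase reports HSF-1 transcriptional activity via heat shock element; 0% = median of DMSO wells and -100% = zero luminescence signal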
HSP90 inh: inhibitors of HSP90 luciferase refolding in rabbit reticulocyte lysate; inhibition, % at 5.6 µM; 0.91% of 290,000 active; luciferase refolding luminescence, 3 h;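 active = inhibition above the screen-wide mean plus 3 SD, computed separately per campaign, cut at about 16% in these data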;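 also: 0% = DMSO wells and 100% = 60 µM geldanamycin wells; inhibitors lower the luminescence because luciferase stays unfolded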
Rh123 counter: mitochondrial membrane potential, counter-screen; inhibition, % at 10 µM; AID 624504; 78% of 5,000 active; shares compounds with MPTP block; isolated mitochondria, Rhodamine 123 fluorescence; in the data active = inhibition above about 22%;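 also: 0% = DMSO vehicle and 100% = positive control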
MPTP swell DR: dose response confirmation of mitochondrial permeability transition pore inhibitors | IC50, µM | shares compounds with MPTP block | isolated mitochondria swelling, absorbance | 58% of 780 active; in the data active = IC50 below about 20 µM
MPTP cs DR: MPTP inhibitor counter-screen activity, dose response; shares compounds with MPTP block; 49% of 780 active; AID 651564; isolated mitochondria counterscreen, fluorescence read-out; IC50, µM; in the data active = IC50 below about 80 µM
An asterisk follows results filed as active; i = inactive; ? = inconclusive; . = no result shown.

SMILES	dFosB act	MPTP block	Platelet DG rel	HSF-1 act	HSF1 inh	HSP90 inh	Rh123 counter	others
Cc1cnc(NC(=O)c2ccc3c(c2)OCCO3)s1	-7.3	-0.1	.	.	.	.	.
COc1ccc(NC(=O)Cc2cccc(F)c2)cc1S(=O)(=O)Nc1ccccc1Cl	?	52.0*	-9.5	1.1	1.5	13.4	69.8*
NC(=O)C1CCN(c2nc(-c3ccc4ccccc4c3)cs2)CC1	-4.8	-0.6	.	.	.	.	.
CCN(CC)S(=O)(=O)c1cccc(C(=O)N[C@H](C(=O)NC2=NCCS2)C(C)C)c1	-8.9	-0.5	.	.	.	.	.
CCCCCCCCC(=O)NC(NC(=S)N1CCOCC1)C(Cl)(Cl)Cl (stereo unspecified)	-5.3	88.4*	7.0	3.8	2.7	-2.9	85.7*
CCc1nc2c(OCc3cccc(OC)c3)cccn2c1N(C)C(=O)c1ccccc1F	.	1.3	.	.	.	.	.
O=C(CN1C2=NCCN2c2ccccc21)C12CC3CC(CC(C3)C1)C2	-4.5	70.3*	6.6	29.9	4.7	-1.9	-4.9	MPTP swell DR=i;MPTP cs DR=>80
O=C(/C=C/c1cc([N+](=O)[O-])ccc1OC(F)F)Nc1cccc([N+](=O)[O-])c1	2.5	89.3*	7.2	-79.1	-73.2*	2.8	9.6	MPTP swell DR=8.2*;MPTP cs DR=<2.5*
Cc1nn(CCc2nn[nH]n2)c2nc(-c3ccc(C4CCCCC4)cc3)cc(C(F)(F)F)c12	-28.8	59.1*	-16.1	17.6	4.6	-3.0	25.6*
O=C(Nc1cccc(F)c1)Nc1cccc(Cl)c1	0.6	87.8*	6.0	30.1	-0.5	-2.9	80.4*
COc1cc(/C=N/N=C(\N)c2nonc2N)ccc1O	-2.1	0.3	?	8.3	11.4	-0.6	.
CC(=O)c1ccc(NC(=O)COC(=O)C2CC3C=CC2C3)cc1 (stereo unspecified)	1.6	0.3	.	.	.	.	.
S=C(c1ccc2c(c1)OCO2)N1CCN(c2cccc(Cl)c2)CC1	-6.6	-1.0	.	.	.	.	.
NC(=O)Cc1ccc(Nc2nnc(-c3ccccc3)c3ccccc23)cc1	0.0	3.2	5.1	.	.	1.8	.
CN(CCc1ccccc1)c1cc2c(c3c1ccn3C)C1CCC2O1 (stereo unspecified)	.	2.1	.	.	.	.	.
Nc1ncnc2c1ncn2[C@@H]1O[C@H](C(=O)N(CCC2=CCCCC2)CC2CC2)[C@@H](O)[C@H]1O	.	1.3	.	.	.	.	.
COc1ccc(CSCCNC(=S)Nc2ccccc2)cc1Cl	-0.7	78.5*	11.1	26.2	22.3	-0.1	90.1*
O=C(CSc1nc2nc(-c3cccs3)cc(C(F)(F)F)c2c(=O)[nH]1)Nc1c(F)c(F)c(F)c(F)c1F	-4.1	55.0*	-2.3	-9.3	-6.2	-3.3	70.0*
COC(=O)CS(=O)(=O)c1nnc([C@H](Cc2ccccc2)NC(=O)OC(C)(C)C)o1	-16.2	97.7*	28.5	?	34.6	-1.3	0.7
CCc1ccc(NC(=O)C2(c3ccccc3)CC2(Cl)Cl)cc1 (stereo unspecified)	-0.8	53.4*	2.0	4.2	-0.3	2.3	71.8*
COc1ccc(NC(=O)c2cccn(CC=C(C)C)c2=O)cc1	1.4	1.2	0.3	33.3	-0.9	-0.4	.
Cc1ccc(NC(=O)NCc2ccncc2)cc1Cl	-5.4	63.4*	-3.6	12.8	5.4	-1.8	78.7*
COc1ccc(N(CC(=O)N2CCN(C)CC2)S(=O)(=O)c2ccccc2)cc1	-0.4	0.4	7.0	1.9	-11.1	3.8	.
O=C(Nc1ccccc1)Nc1cc(Cl)cc(Cl)c1	-1.7	101.4*	20.7	16.3	6.7	4.0	100.4*
CC(C)(O)c1ccc2c(c1)CCC1C(C)(C(=O)O)CCCC21C (stereo unspecified)	3.3	-0.3	2.7	30.7	17.4	.	.
SMILES	dFosB act	MPTP block	Platelet DG rel	HSF-1 act	HSF1 inh	HSP90 inh	Rh123 counter	others
CC(C)CSC1=NSC2=NC(=O)/C(=C\c3ccccc3)C(=N)N12	-6.8	72.6*	8.7	30.6	22.5	0.3	90.5*
CCOC1=C2CN(S(=O)(=O)c3ccc(C)cc3)[C@H](c3ccccc3)C[C@@H]2N(S(=O)(=O)c2ccc(C)cc2)[C@H](c2cccs2)C1	.	-1.4	.	.	.	.	.
Cc1ccccc1/C=C1\SC(=S)N(/N=C/c2cc([N+](=O)[O-])ccc2O)C1=O	-4.2	79.9*	-4.9	-0.8	-2.8	-1.4	45.0*
O=C1c2cccc3cccc(c23)C(=O)N1CC1CCN(CC(O)COc2ccc3ccccc3c2)CC1 (stereo unspecified)	3.8	89.2*	-0.8	0.2	5.1	.	99.1*
N#Cc1ccccc1NC(=O)Nc1cccc(Cl)c1	4.2	2.5	-15.1	29.4	5.0	-2.5	.
Cc1noc(-c2ccccc2)c1NC(=O)Nc1ccc(Cl)cc1	-7.6	84.0*	-14.8	6.4	9.0	-1.2	97.2*
CCc1ccc(S(=O)(=O)c2nnn3c2nc(NCCNC(C)=O)c2ccccc23)cc1	2.7	64.9*	15.0	-2.7	6.4	0.5	43.1*
O=C(NCc1nc2ccccc2[nH]1)c1cccs1	-0.7	-0.8	5.5	-11.4	1.1	-1.1	.
COc1ccc([N+](=O)[O-])cc1NC(=S)NC(NC(=O)Cc1ccc(OC)c(OC)c1)C(Cl)(Cl)Cl (stereo unspecified)	6.9	65.8*	-4.6	-3.0	2.0	-1.1	51.2*
Cc1cccc(-c2noc(CNC(=O)Nc3ccc(F)cc3)n2)c1	8.7	58.8*	0.6	16.2	4.8	1.9	71.2*
CN1CCN(CC#CCn2c3ccccc3c3ccccc32)CC1	-2.4	86.0*	-0.3	-1.3	-5.3	2.8	-16.8	MPTP swell DR=i;MPTP cs DR=>80
NC(c1csc(Nc2ccc(C(=O)c3ccccc3)cc2)n1)C1CCCCC1 (stereo unspecified)	.	2.7	.	.	.	.	.
O=C(CN1CCN(Cc2ccccc2)CC1)Nc1cccc(S(=O)(=O)N2CCCCCC2)c1	-12.9	-0.5	-9.0	6.0	1.3	-2.4	.
COc1ccccc1C1=NNC(=Nc2cccc(S(=O)(=O)N(C)C)c2)SC1	-1.4	-3.5	2.9	-43.8	-42.6	-0.3	.
CC1=[N+](C)c2c(ccc3cccnc23)C1(C)C	4.0	94.8*	.	.	.	1.7	82.2*
CCc1ccc2oc(C(=O)NCc3ccncc3)c(C)c2c1	-9.7	68.9*	-7.0	9.3	3.4	-1.9	22.2*
O=C(Nc1cccc(C(F)(F)F)c1)c1ccc(-c2ccc(F)c(F)c2)c2ccoc12	.	0.2	.	.	.	.	.
